In PubChem BioAssay (EPA / NIEHS) one finds outcome and AC50 data, which are given here for six compounds.

Results filed as inconclusive are left out. Active and inactive are the calls of the source. The calls were made as follows: active = hit-call score of the fitted dose curve at least 0.9, where 1 is the maximum; inconclusive = response in the unintended direction; inactive = score below 0.9.

As a reminder, the AC50 is the midpoint of the concentration-response curve, whichever way the signal moves.

System in the first test: not listed separately
The test is described as follows: ArunA_Migration_hNC: ArunA Biomedical's Oris Neural Crest (hNC) Cell Migration Assay (AID 2283755). In outline: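 Human H9-derived neural crest stem cells, 60,000/well on Matrigel, 16 h at 37C, then 72 h chemical exposure after seeding-stopper removal. Migration into detection zone read as calcein-AM fluorescence (ex494/em517), relative to DMSO.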
In the case of `O=S(=O)(O)C(F)(F)C(F)(F)C(F)(F)C(F)(F)C(F)(F)C(F)(F)C(F)(F)C(F)(F)F`, the call was inactive.

Turning to `Oc1cc(Cl)ccc1Oc1ccc(Cl)cc1Cl`, the call was inactive.

As to `CCC(C)Nc1c([N+](=O)[O-])cc(C(C)(C)C)cc1[N+](=O)[O-]` (stereo unspecified), the compound was classed as inactive.

System in the next test: not listed separately
The test is described as follows: ArunA_NOG_NucleusCount: ArunA Biomedical's Neurite Outgrowth (NOG) Assay for Nucleus Count (AID 2283756). In outline: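 Human H9-derived differentiated neurons were exposed for 48 h right after seeding. Hoechst-stained nuclei gated by size and intensity were counted by automated high-content imaging as viable neurons. Loss of signal vs DMSO.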
As to `O=S(=O)(O)C(F)(F)C(F)(F)C(F)(F)C(F)(F)C(F)(F)C(F)(F)C(F)(F)C(F)(F)F`, the AC50 is 0.649 µM (active).

On to `Oc1cc(Cl)ccc1Oc1ccc(Cl)cc1Cl`, for which the compound was classed as inactive.

As to `CCC(C)Nc1c([N+](=O)[O-])cc(C(C)(C)C)cc1[N+](=O)[O-]` (stereo unspecified), the result was inactive.

System in the next test: not listed separately
The test is described as follows: ArunA_NOG_BranchPointsPerNeurite: ArunA Biomedical's Neurite Outgrowth (NOG) Assay for Branch Points Per Neurite (AID 2283759). The essentials: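 Automated image analysis traced neurites (processes >10 um) from valid cell bodies after Hoechst and βIII-tubulin staining. hNN cells from H9 embryonic stem cells, 48 h exposure. Fitted bidirectionally against DMSO.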
`O=S(=O)(O)C(F)(F)C(F)(F)C(F)(F)C(F)(F)C(F)(F)C(F)(F)C(F)(F)C(F)(F)F`: the compound was classed as inactive.

For `Oc1cc(Cl)ccc1Oc1ccc(Cl)cc1Cl`, the call was inactive.

For `CCC(C)Nc1c([N+](=O)[O-])cc(C(C)(C)C)cc1[N+](=O)[O-]` (stereo unspecified), the compound was classed as inactive.

For a further test, the system named is zebrafish Androgen Receptor (AR), gene 100005148. The test is described as follows: ATG_zfAR_XSP1: Attagene TRANS-FACTORIAL Multi-Species (XSP1) HepG2 Assay for zebrafish Androgen Receptor (AR) (AID 2283771). In outline: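 HepG2 cells were transiently transfected with a zebrafish AR-GAL4 reporter system and partially stimulated with 3 nM 6-alpha-fluorotestosterone. Reporter mRNA was measured after 24 h dosing by RT-PCR with capillary electrophoresis, and gain-of-signal was fitted relative to DMSO.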
Turning to `Oc1cc(Cl)ccc1Oc1ccc(Cl)cc1Cl`, the outcome was inactive.

With `CC1(C)C(C=C(Cl)Cl)C1C(=O)OC(C#N)c1ccc(F)c(Oc2ccccc2)c1` (stereo unspecified), the compound was classed as inactive.

On to `O=S1OCC2C(CO1)C1(Cl)C(Cl)=C(Cl)C2(Cl)C1(Cl)Cl` (stereo unspecified), for which the outcome was inactive.

In a further test the test system is zebrafish Estrogen Receptor (ESR2B), gene 317733. The test is described as follows: ATG_zfER2b_XSP1: Attagene TRANS-FACTORIAL Multi-Species (XSP1) HepG2 Assay for zebrafish Estrogen Receptor (ESR2B) (AID 2283773). On the procedure:
ATG_XSP1_multi-species_TRANS is a cell-based, multiplexed assay created by modifying the existing Attagene TRANS-FACTORIAL system to include a panel of nuclear receptors from some or all the following species: human (Homo sapiens), mouse (Mus musculus), frog (Xenopus laevis), zebrafish (Danio rerio), chicken (Gallus gallus), and turtle (Chrysemys picta). The ECOTOX-FACTORIAL format uses HepG2, a human liver cell line, with measurements taken at 24 hours after chemical dosing in a 24-well plate. Xsp1 included 3 nM 6-alpha-fluorotestosterone to partially stimulate the androgen receptor.ATG_zfER2b_XSP1 is one of 29 assay components measured or calculated from the ATG_XSP1_multi-species_TRANS assay. It is designed to make measurements of mRNA induction, a form of inducible reporter, as detected with fluorescence intensity signals by Reverse transcription polymerase chain reaction (RT-PCR) and Capillary electrophoresis technology.The assay endpoint ATG_zfER2b_XSP1 was analyzed in the positive analysis fitting direction relative to DMSO as the negative control and baseline of activity. Using a type of inducible reporter, measures of mRNA for gain-of-signal activity can be used to understand the reporter gene at the transcription factor-level as they relate to the gene ER. Furthermore, this assay endpoint can be referred to as a primary readout, because this assay has produced multiple assay endpoints where this one serves a reporter gene function. To generalize the intended target to other relatable targets, this assay endpoint is annotated to the nuclear receptor intended target family, where the subfamily is steroidal.
Human liver HepG2 cells are transiently transfected with multiple reporter transcription units (MRTUs) in 6-well plates using FuGene 6 reagent (Roche; 3 ml FuGene/1 mg DNA). The MRTU constructs are regulated by a cis-regulating element (promoter). […] A major difference between the CIS and TRANS system is that in CIS activities of endogenous TFs are measured, whereas the TRANS assay evaluates changes in activities of exogenous, chimeric NR-Gal4 proteins. […] At the end of 24 hour incubation, total RNA was isolated using TriZol reagent (Invitrogen). The isolated RNA is then reverse-transcribed using oligo(dT) primer and Mo-MLV reverse transcriptase (Invitrogen) with DNAse I (Ambion) treatment for 30 min. The one-tenth of the produced cDNA was amplified by PCR using Taq DNA polymerase (Invitrogen) and two reporter sequence-specific primers. The PCR products were fluorescently labeled by primer extension with 6-arboxyfluorescein (6-FAM) 5'-labeled reporter sequence-specific primer (2 min at 95 C, 20 s at 68 C and 10 min at 72 C) and these products were digested with 5U of HpaI (New England Biolabs) for 2h at 37 C. The fragments were purified using Qiaquick PCR columns (Qiagen), analyzed on an ABI 3130xL genetic analyzer (Applied Biosystems) with peak positions identified by using a set of X-rhodamine (ROX)-labeled MapMarker1000 molecular weight standards (BioVentures). The raw capillary electrophoresis data was processed using Attagraph software (Attagene).
Consider `O=S(=O)(O)C(F)(F)C(F)(F)C(F)(F)C(F)(F)C(F)(F)C(F)(F)C(F)(F)C(F)(F)F`, for which the compound was called inactive.

As for `CC1(C)C(C=C(Cl)Cl)C1C(=O)OC(C#N)c1ccc(F)c(Oc2ccccc2)c1` (stereo unspecified), the AC50 was 35.5 µM (active).

As to `O=S1OCC2C(CO1)C1(Cl)C(Cl)=C(Cl)C2(Cl)C1(Cl)Cl` (stereo unspecified), the AC50 is 4.8 µM (active).

With `Oc1ccc(Cl)cc1Cc1ccccc1`, the AC50 is 3.36 µM (active).

A further test deals with frog Estrogen Receptor (ESR2), gene 100174814. The experiment in a line: ATG_frER2_XSP1: Attagene TRANS-FACTORIAL Multi-Species (XSP1) HepG2 Assay for frog Estrogen Receptor (ESR2) (AID 2283774). In outline: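 HepG2 cells transiently transfected with GAL4-UAS multiplexed reporter units expressing chimeric NR-Gal4 proteins; reporter mRNA measured 24 h after dosing by RT-PCR, FAM labeling, HpaI digestion and capillary electrophoresis. Gain-of-signal relative to DMSO; 3 nM 6-alpha-fluorotestosterone present.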
On to `O=S(=O)(O)C(F)(F)C(F)(F)C(F)(F)C(F)(F)C(F)(F)C(F)(F)C(F)(F)C(F)(F)F`, for which the AC50 is 49.8 µM (active).

As to `Oc1cc(Cl)ccc1Oc1ccc(Cl)cc1Cl`, the concentration at half-maximal activity (AC50) was 7.05 µM (active).

Turning to `CC1(C)C(C=C(Cl)Cl)C1C(=O)OC(C#N)c1ccc(F)c(Oc2ccccc2)c1` (stereo unspecified), the AC50 is 27 µM (active).

Consider `O=S1OCC2C(CO1)C1(Cl)C(Cl)=C(Cl)C2(Cl)C1(Cl)Cl` (stereo unspecified), for which the AC50 was 10 µM (active).

In the case of `Oc1ccc(Cl)cc1Cc1ccccc1`, the AC50 is 2.69 µM (active).
